Here are results for 40 molecules from PubChem BioAssay (Tox21).

“And” between values parts separate entries of the source, which are not always exact repeats. Equal entries are not always repeated. Inconclusive results are not listed. The source made the active and inactive calls. Calls come from the whole dose curve; as a rule, active = well fitted cell-killing curve with a large enough effect in the repeat runs; inconclusive = weak or mixed curves, or effect the other way; inactive = flat fitted curve, though single readings scatter.
% is set by controls: 0 for no effect and ±100 for the full control effect; potency is the fitted concentration of half-maximal effect.

This experiment is described as follows: qHTS assay to identify small molecule agonists of the TGF-beta/Smad signaling pathway - cell viability counter screen (AID 1346829). For activity change, negative = cytotoxicity: top concentration of the series differs between compounds. Note: nearly all actives have a fitted effect of over 45% in size. Conditions: SBE-bla HEK293T viability, CellTiter-Glo luminescence, 5 h; series mostly up to 76.8 µM; activity change, negative = cytotoxicity: at the top concentration. The source says:
National Center for Advancing Translational Sciences [NCATS]
NIH Chemical Genomics Center [NCGC]
U.S. Environmental Protection Agency [EPA]
National Institutes of Environmental Health Sciences [NIEHS]
National Toxicology Program [NTP]
U.S. Food and Drug Administration [FDA]
Transforming growth factor beta (TGF-beta) superfamily consists of a large number of structurally related dimeric proteins that act as hormones or local mediators in regulating a wide range of biological functions. This superfamily includes TGF-betas themselves, the bone morphogenetic proteins (BMPs) and the activins. These ligands induce oligomerization of serine/threonine receptor kinases and phosphorylate the cytoplasmic signaling molecules of Smad protein family. CellSensor SBE-bla HEK 293T cell line (Life Technologies, Carlsbad, CA), responsive to TGF-beta was used to screen Tox21 10K compound library for identification of agonists/antagonists of the Smad signaling pathway. This cell line contains a beta-lactamase reporter gene under control of the Smad binding element (SBE) stably integrated into HEK 293T cells. Also cytotoxicity of the compounds was tested in parallel by measuring the cell viability using CellTiter-Glo assay system in the same wells.
Tox21 Assay Protocol Summary:
SBE-bla HEK 293T cells were dispensed at 4,000/well in 6 uL of assay medium into black wall/clear-bottom 1536-well plates using a Multidrop Combi (ThermoFisher Scientific, Waltham, MA) dispenser. After the assay plates were incubated at 37 C and 5% CO2 for an overnight, 23 nL of compounds dissolved in DMSO, positive controls or DMSO only was transferred to the assay plate by a Pintool station (Kalypsys, San Diego, CA). The assay plates were incubated at 37 C and 5% CO2 for 5 hr. One uL of LiveBLAzer B/G FRET substrate (Life Technologies) was added using a Flying Reagent Dispenser (FRD, Aurora Discovery, San Diego, CA) and the plates were incubated at room temperature for 2 hr. Fluorescence intensity (405 nm excitation, 460 nm and 530 nm emissions) was measured using an Envision plate reader (PerkinElmer, Shelton, CT). For cytotoxicity read, 4 uL of CellTiter-Glo reagent (Promega Corporation, Madison, WI) was added to each well of the assay plates using FRD. After 30min incubation at room temperature, the luminescence intensity was measured using ViewLux plate reader (PerkinElmer).
A general note: Quantitative high-throughput screening tests each substance at several concentrations.
As for `C=CCOC(N)=O`, the “activity change, negative = cytotoxicity” value was -4.5% (inactive). Same read-out and setting: in the case of `Clc1ccc(CSC(Cn2ccnc2)c2ccc(Cl)cc2Cl)cc1` (stereo not given) it was -29.7% [at 35.3 µM] (inactive); in that of `N#CCCO`, -2.58% (inactive).

Turning to `CN(C)C(=S)S`, the Potency result is “inactive”. Take `NC(=O)CCl`: the “activity change, negative = cytotoxicity” value was 11.7% (inactive). On the same count and under the same terms, for `[CH3][Hg][Cl]` the value was -12.8% (inactive); for `N#C/C=C/C#N`, 2.64% (inactive).

For `O=C(CCCN1CCC2(CC1)C(=O)NCN2c1ccccc1)c1ccc(F)cc1`, the “activity change, negative = cytotoxicity” value is 3.12% [at 35.3 µM] (inactive). For `CN(C)C1CSSSC1`, the “activity change, negative = cytotoxicity” value was -20.2% (inactive). Still for that read-out and setting: for `CC(C)C(=O)Cl` the value was -3.98% (inactive). Consider `CC(=O)OC1(c2ccccc2)CCN(CCc2ccccc2)CC1`, for which the “activity change, negative = cytotoxicity” value was -16.5% (inactive).

With `O=C(O)C1C2CCC(O2)C1C(=O)O` (stereo not given), the Potency entry is “inactive”. Consider `COC(=O)N(C(=O)N1CO[C@@]2(C(=O)OC)Cc3cc(Cl)ccc3C2=N1)c1ccc(OC(F)(F)F)cc1`, for which the “activity change, negative = cytotoxicity” value is -21.5% (inactive). Same read-out and setting: for `CCC(C)c1cc([N+](=O)[O-])cc([N+](=O)[O-])c1OC(=O)C=C(C)C` (stereo not given) the value was -14.7% (inactive).

For the molecule `ClC(Cl)=C(c1ccc(Cl)cc1)c1ccc(Cl)cc1`, the Potency result is “inactive”. With `COc1cc(N)c(Cl)cc1C(=O)NC1CN2CCC1CC2` (stereo not given), the “activity change, negative = cytotoxicity” value is -0.97% [at 35.3 µM] (inactive). Take `NNC(=O)c1ccccc1`: the “activity change, negative = cytotoxicity” value is 5.89% (inactive). As for `N#C/C=C/c1ccccc1`, the “activity change, negative = cytotoxicity” value is -0.516% (inactive). On to `CC(C)CCCCCOC(=O)c1ccccc1C(=O)OCCCCCC(C)C`, for which the “activity change, negative = cytotoxicity” value was -19.2% (inactive). Regarding `CC(C)OC(=S)S`, the “activity change, negative = cytotoxicity” value is -17.8% (inactive). Consider `COc1ccc(N)cc1N`, for which the Potency was 7.14 µM (active) and 11.8 µM (active). As for `N#CC(Cl)Cl`, the “activity change, negative = cytotoxicity” value was -2.18% (inactive). For `S=C=Nc1cccc2ccccc12`, the “activity change, negative = cytotoxicity” value was -0.398% (inactive). The same measure, in the same setting: for `CCOP(=S)(OCC)SCS(=O)(=O)C(C)(C)C` the value was 14.1% (inactive). Consider `CC(=O)O[C@H]1CC[C@@]2(C)C(=CC[C@@H]3[C@@H]2CC[C@]2(C)C(=O)CC[C@@H]32)C1`, for which the “activity change, negative = cytotoxicity” value was -18.5% (inactive). Same read-out and setting: in the case of `CNC(C)Cc1ccc2c(c1)OCO2` (stereo not given) it was 23.7% (inactive). For the molecule `CC(C)(c1ccc(O)c(-c2ccccc2)c1)c1ccc(O)c(-c2ccccc2)c1`, the Potency is 34.7 µM (active). For the molecule `CC(=[OH+])/C=C(/C)[O-].CC(=[OH+])/C=C(\C)[O-].CC(=[OH+])/C=C(\C)[O-].[Al]`, the “activity change, negative = cytotoxicity” value was -3.17% (inactive).

On to `CCN`, for which the “activity change, negative = cytotoxicity” value was 2.56% (inactive).

Regarding `CCN(CC)c1c([N+](=O)[O-])cc(C(F)(F)F)c(N)c1[N+](=O)[O-]`, the “activity change, negative = cytotoxicity” value is -5.3% (inactive).

Consider `Oc1ccc(C(=C(Cl)Cl)c2ccc(O)cc2)cc1`, for which the “activity change, negative = cytotoxicity” value is -2.6% (inactive).

With `c1ccc(Nc2ccc3ccccc3c2)cc1`, the Potency result is “inactive”. As to `O=[N+]([O-])c1c2ccccc2cc2ccccc12`, the “activity change, negative = cytotoxicity” value is -25% (inactive). Same read-out and setting: in the case of `CCOCCOC(C)=O` it was 14.9% (inactive).

For the molecule `c1cc[c]([Sb]([c]2ccccc2)[c]2ccccc2)cc1`, the “activity change, negative = cytotoxicity” value was -2.25% (inactive). Same read-out and setting: in the case of `Cc1ccc(OP(=O)(Oc2ccccc2)Oc2ccccc2)cc1` it was -11.7% (inactive). Take `Cc1cc(C(F)(C(F)(F)F)C(F)(F)F)ccc1NC(=O)c1cccc(I)c1C(=O)NC(C)(C)CS(C)(=O)=O`: the “activity change, negative = cytotoxicity” value was -1.72% [at 35.3 µM] (inactive).

With `COP(=O)(OC)SCn1c(=O)oc2cc(Cl)cnc21`, the “activity change, negative = cytotoxicity” value is -4.73% (inactive).

In the case of `N#Cc1ccccc1Cl`, the “activity change, negative = cytotoxicity” value is 0.993% (inactive). The same measure, in the same setting: in the case of `Clc1ccc(C(c2ccccc2Cl)C(Cl)(Cl)Cl)cc1` (stereo not given) it was -25.1% (inactive).
